The values below come from PubChem BioAssay AID739 (SRMLSC, 2007).

The campaign covered roughly 98,000 compounds. About 880 (0.9%) were called active. No stated cut-off is given here; in the data, active means inhibition above about 30%; inactive means the rest. Shown is part of a subset that was picked to be rich in actives.

This assay is described as follows: phenotypic screen on post-Golgi transport, primary screen (AID 739).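 Further: yeast cells grown in 1536-well plates; yeast grown about 18 h at 30C before absorbance read.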 Conditions: post-Golgi transport phenotypic cell assay; at 10 µM; active compounds read high.
As a reminder, the inhibition is the change of the read-out against control, counted positive when it falls. As for `N#Cc1nc(-c2ccc(OCc3ccccc3)cc2)oc1NCCCN1CCOCC1`, the inhibition is 5.49% (inactive). Turning to `Cc1ccn2cc(-c3nonc3C)cc2c1`, the inhibition is 37.3% (active). On to `CCCn1nc2cc(C(=O)NCc3ccccc3)ccc2c1OCC`, for which the inhibition was 2.26% (inactive).

As to `CCc1c(C)sc(NC(=O)c2ccc(Br)o2)c1C(=O)OC`, the inhibition is 2.81% (inactive).

`COc1ccc(-c2cc(C(F)(F)F)nc(S(C)(=O)=O)n2)cc1OC`: the inhibition is 54.9% (active). Take `CCCc1ccc(-c2c(C)sc(NC(=O)c3ccnn3C)c2C#N)cc1`: the inhibition is -9.37% (inactive). `CC(=O)OCc1cc2cc(C)ccc2[nH]c1=O`: the inhibition is 5.81% (inactive).

Regarding `CC1(C)CCCC2=C1CC1C(=O)N(c3ccccc3)C(=O)C1C2` (configuration not stated), the inhibition was -1.13% (inactive).

For the compound `Cc1ccc(SCC(=O)Nc2ncc(C)s2)cc1`, the inhibition was -7.09% (inactive). In the case of `Cc1ccccc1/[N+]([O-])=C/c1ccncc1` it was -1.29% (inactive); in that of `CC(=O)Nc1ccccc1C(=O)C(=O)Nc1ccc(F)cc1`, -1% (inactive).

For `O=C(CSc1ccc(/C=N/NC(=O)c2cccc(F)c2)o1)Nc1ccccc1`, the inhibition was -2.85% (inactive). For the compound `Fc1ccc(-n2c(Cc3ccccc3)nnc2SCc2nc(-c3ccc(Cl)cc3)no2)cc1`, the inhibition is -6.61% (inactive). In the case of `O=C(NC1CCCCC1)C1CCCN(S(=O)(=O)c2cccs2)C1` (configuration not stated), the inhibition is -9.88% (inactive). As for `CCOc1ccc(C(=O)NCCCN2CCCC2=O)cc1`, the inhibition is 11.5% (inactive). With `COCCNC(=O)COc1ccc(C)c(C)c1`, the inhibition was 4.17% (inactive).

On to `CC(=O)c1ccc(Cc2ncc(C(F)(F)F)cc2Cl)s1`, for which the inhibition was 6.38% (inactive). On to `CCCCOc1ccc(C(=O)NCc2ccncc2)cc1`, for which the inhibition is 2.23% (inactive). As to `COc1ccc(C2CC(c3ccccc3)Nc3ncnn32)cc1` (configuration not stated), the inhibition is 4.34% (inactive). Regarding `CC12c3ccccc3C(c3ccccc31)C1C(=O)N(Cc3cccnc3)C(=O)C12` (configuration not stated), the inhibition is 2.75% (inactive). With `Cc1nc2ccccc2c(=O)n1CCCn1ccnc1`, the inhibition is 2.21% (inactive). Take `COc1cccc(OCC(O)CN2CCN(CCO)CC2)c1` (configuration not stated): the inhibition was 3.01% (inactive). `CC(C)CCNc1nc(N2CCCC2)c2c(c1C#N)CCN(C)C2`: the inhibition is -1.14% (inactive). Regarding `O=C(NCCc1ccccc1)/C(=C\c1ccc([N+](=O)[O-])cc1)NC(=O)c1ccccc1`, the inhibition was 4.97% (inactive).

Turning to `COc1cccc(-c2nc(S(=O)(=O)c3ccccc3)c(N3CCOCC3)o2)c1`, the inhibition is -8.86% (inactive).

`Cc1ccccc1OCC(=O)Nc1ccc(N2CCN(C(=O)C(C)C)CC2)c(Cl)c1`: the inhibition was -4.22% (inactive).

For `COC(=O)c1ccccc1OCC(=O)N1CCN(c2ccc(Cl)cc2)CC1`, the inhibition is 5.12% (inactive). For the compound `COCCn1c(SCc2nc3cc(OC)c(OC)cc3c(=O)[nH]2)nnc1-c1ccncc1`, the inhibition is 6.95% (inactive).

`Cc1c(CCO)c(=O)n(-c2ccccc2)n1S(=O)(=O)c1ccc(F)cc1`: the inhibition was -6.46% (inactive). In the case of `c1ccc2[nH]c(-c3nc4ccccc4[nH]3)nc2c1` it was 30.1% (active); in that of `N/C(=N\OC(=O)Nc1ccc(Cl)c(Cl)c1)c1ncc(C(F)(F)F)cc1Cl`, 3.3% (inactive). Regarding `O=C1N=C2SCCN2/C1=C\c1c(Cl)cccc1Cl`, the inhibition is -3.72% (inactive).

`CCOC(=O)c1cc2cc(C)ccc2[nH]1`: the inhibition is 39.6% (active). In the case of `COC(=O)C(NC(=O)c1ccc(OC)cc1)(Nc1ncc(S(=O)(=O)c2ccc([N+](=O)[O-])cc2)s1)C(F)(F)F` (configuration not stated), the inhibition is 6.99% (inactive). As for `CCNCc1cc2cc(C)ccc2[nH]c1=O`, the inhibition is 6.62% (inactive). As to `Cc1ccc(C(=O)NNC(=O)OC(C)(C)C)c(Cl)c1`, the inhibition is -3.13% (inactive). Regarding `O=C(COc1ncnc2c(Cl)cc(Cl)cc12)N1CCN(S(=O)(=O)c2ccccc2)CC1`, the inhibition was 18.3% (inactive).

Regarding `O=C(Nc1ccccc1)c1nnsc1S(=O)(=O)c1ccc(Cl)cc1`, the inhibition was 76.3% (active). Take `Cc1ccc(OCC(O)CN2CCN(CC(O)COc3ccc(C)cc3Cl)CC2)c(Cl)c1` (configuration not stated): the inhibition is 67.9% (active). `CC(=O)Nc1cc(C(=O)O)ccc1S(=O)(=O)c1ccc(Cl)cc1`: the inhibition is -1.65% (inactive).

On to `Cc1nc(Cl)c2oc3ccccc3c2n1`, for which the inhibition is 12.3% (inactive). Take `CCC(=O)Nc1cccc(NC(=O)c2cccnc2)c1`: the inhibition is -2.1% (inactive). Take `Cc1cc(NC(=O)/C=C/C(=O)N(c2ccccc2C)C(C(=O)NC2CCCC2)c2ccc(F)cc2)no1` (configuration not stated): the inhibition is 0.32% (inactive).

Turning to `COc1cccc(NC(=O)Cc2ccc(C)cc2)c1`, the inhibition is 24.4% (inactive). `CSc1ncccc1C(=O)OCC(=O)N1CCOCC1`: the inhibition is 31.5% (active).

`COc1ccc(C(=O)NC(=S)NNC(=O)CCc2ccccc2)cc1`: the inhibition was 0.19% (inactive). The result for `O=C(NC1CCN(Cc2ccccc2)CC1)c1ccccc1F` reads 1.69% (inactive). The result for `Cc1c(C=O)c2ccccn2c1C(=O)c1ccncc1` reads -6.66% (inactive); that for `CCc1c(-c2ccccc2)nc(N)c(C#N)c1-c1cccs1`, 2.36% (inactive). As for `COc1cc(Cl)c(S(=O)(=O)N2CCN(Cc3ccc4c(c3)OCO4)CC2)cc1Cl`, the inhibition is 38.9% (active). Regarding `COc1ccc(NC(=O)/C(Cl)=C(/Cl)S(=O)Cc2ccc(C)cc2)cn1` (configuration not stated), the inhibition was 107% (active).

Consider `COc1ccc2c(c1)CCc1c(C(=O)N3CCc4ccccc4C3)noc1-2`, for which the inhibition is 40.4% (active). For the compound `Cc1ccc(C(=O)c2c(NC(=O)c3ccccc3)sc(C)c2C)cc1`, the inhibition is 0% (inactive).

With `COc1ccc2c(c1)CCc1c(C(=O)N3CCCC3)noc1-2`, the inhibition was -1.12% (inactive). With `Cn1nc([N+](=O)[O-])nc1Sc1ccc(C(C)(C)C)cc1`, the inhibition was 0.31% (inactive). In the case of `O=C(Nc1nnc(-c2ccc(Cl)cc2)o1)c1ccccc1Br` it was 78.2% (active); in that of `CC1=CC(C)(C)N(C(=O)CSc2nccn2C)c2cc(C)ccc21`, 5.13% (inactive); in that of `Cc1ccc(/C=N/NC(=O)C(NC(=O)c2ccccc2)c2n[nH]c(=O)c3ccccc23)cc1` (configuration not stated), 0.64% (inactive).

Regarding `O=C(CCS(=O)(=O)c1cccc2nsnc12)N1CCN(c2ccccc2F)CC1`, the inhibition is 6.04% (inactive). The result for `COc1ccc(CC(=O)Nc2ccc(-c3nnc(-c4ccc(C)cc4)o3)cc2)cc1` reads 5.17% (inactive).

Regarding `Cc1cccc(C(=O)N2CCCN(C(=O)c3cccc(C)c3)CC2)c1`, the inhibition was 17.7% (inactive).

Consider `O=C(CCCCCn1c(=O)[nH]c2ccccc2c1=O)NCCc1c[nH]c2ccccc12`, for which the inhibition was -3.35% (inactive).
